Results reported in the supplement of paper PMC11732987, “Enantioselective OTUD7B fragment discovery through chemoproteomics screening and high-throughput optimisation” (Communications Chemistry, 2025).
A number with no mark means an inactive call.

What was measured:
Experiment in all cases: log2 ratio of Biotin-Ahx-Ub-VS probe labelling (fragment/DMSO); higher = less target engagement (more negative = stronger competition), active = hit call of the paper (q ≤ 0.05, log2 ratio ≤ -1)
Details in all cases: compound concentration: 200 uM; treatment time: 3 h
OTUD6B = molecular target: T1, OTUD6B (UniProt Q8N6M0)
T1 sequence (whole entry): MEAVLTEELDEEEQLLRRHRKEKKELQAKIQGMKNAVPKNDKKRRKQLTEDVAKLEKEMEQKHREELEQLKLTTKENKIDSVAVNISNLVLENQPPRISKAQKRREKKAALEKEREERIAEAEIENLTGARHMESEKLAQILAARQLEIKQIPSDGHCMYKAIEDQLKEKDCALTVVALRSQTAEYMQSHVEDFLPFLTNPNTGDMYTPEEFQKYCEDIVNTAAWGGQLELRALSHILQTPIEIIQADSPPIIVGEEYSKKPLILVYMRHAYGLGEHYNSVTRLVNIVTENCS
How it was run: (§1)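 HEK293T lysate in Tris/CHAPS/IGEPAL buffer with protease inhibitors (495 µg per sample) was given fragment at 200 µM or vehicle for 3 h, in triplicate. It then received Biotin-Ahx-Ub-VS at 0.5 µM final for 1 h. Labelled DUBs were NeutrAvidin-enriched, digested with LysC and trypsin, and run by diaPASEF LC-MS/MS. Values are average log2 fragment/vehicle ratios by unpaired t-test on global-median-normalised Spectronaut quantities of proteins with ≥2 unique peptides.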

OTUD7B = molecular target: T2, OTUD7B (UniProt Q6GQQ9)
T2 sequence (whole entry): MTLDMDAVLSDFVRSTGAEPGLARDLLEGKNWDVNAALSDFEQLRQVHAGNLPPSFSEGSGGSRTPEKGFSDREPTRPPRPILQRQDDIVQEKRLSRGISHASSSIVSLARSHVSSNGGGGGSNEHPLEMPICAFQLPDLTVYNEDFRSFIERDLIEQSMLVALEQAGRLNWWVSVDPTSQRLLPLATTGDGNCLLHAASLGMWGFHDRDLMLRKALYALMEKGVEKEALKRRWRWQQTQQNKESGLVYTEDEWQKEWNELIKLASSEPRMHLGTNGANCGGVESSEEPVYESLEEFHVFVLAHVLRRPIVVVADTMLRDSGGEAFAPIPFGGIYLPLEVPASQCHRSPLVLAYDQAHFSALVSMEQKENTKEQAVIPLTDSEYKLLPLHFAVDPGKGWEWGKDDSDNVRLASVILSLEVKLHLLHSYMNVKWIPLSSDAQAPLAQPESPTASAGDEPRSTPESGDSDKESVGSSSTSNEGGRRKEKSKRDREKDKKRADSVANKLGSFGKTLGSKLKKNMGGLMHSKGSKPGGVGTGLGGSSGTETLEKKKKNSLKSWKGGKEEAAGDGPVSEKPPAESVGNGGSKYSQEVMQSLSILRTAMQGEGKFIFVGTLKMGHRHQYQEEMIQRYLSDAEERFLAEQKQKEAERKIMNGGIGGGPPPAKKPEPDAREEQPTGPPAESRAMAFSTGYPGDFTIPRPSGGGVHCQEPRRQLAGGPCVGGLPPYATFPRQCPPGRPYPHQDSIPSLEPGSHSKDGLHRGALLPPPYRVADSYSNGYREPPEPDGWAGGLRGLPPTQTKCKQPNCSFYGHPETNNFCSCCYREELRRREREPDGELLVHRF
How it was run: as §1

PRPF8 = PRPF8 (UniProt Q6P2Q9)
How it was run: as §1

PSMD7 = molecular target: T3, PSMD7 (UniProt P51665)
T3 sequence (whole entry): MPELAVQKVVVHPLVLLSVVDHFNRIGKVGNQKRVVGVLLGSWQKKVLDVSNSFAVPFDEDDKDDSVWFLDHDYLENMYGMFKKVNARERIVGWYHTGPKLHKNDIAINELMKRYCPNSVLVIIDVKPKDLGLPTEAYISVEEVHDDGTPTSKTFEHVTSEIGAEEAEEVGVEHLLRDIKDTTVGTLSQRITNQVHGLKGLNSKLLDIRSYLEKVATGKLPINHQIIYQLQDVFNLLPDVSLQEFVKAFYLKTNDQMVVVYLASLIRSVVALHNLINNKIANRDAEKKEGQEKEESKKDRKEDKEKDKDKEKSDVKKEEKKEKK
How it was run: as §1

UCHL1 = UCHL1 (UniProt P09936)
Sequence of UCHL1 (P09936 whole entry, looked up): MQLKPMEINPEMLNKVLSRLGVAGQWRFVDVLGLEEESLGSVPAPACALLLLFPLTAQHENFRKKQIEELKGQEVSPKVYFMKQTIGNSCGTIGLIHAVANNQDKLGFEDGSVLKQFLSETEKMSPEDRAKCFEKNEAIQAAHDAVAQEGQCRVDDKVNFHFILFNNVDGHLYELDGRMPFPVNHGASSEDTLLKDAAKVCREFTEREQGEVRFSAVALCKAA
How it was run: as §1

UCHL3 = molecular target: T4, UCHL3 (UniProt P15374)
T4 sequence (whole entry): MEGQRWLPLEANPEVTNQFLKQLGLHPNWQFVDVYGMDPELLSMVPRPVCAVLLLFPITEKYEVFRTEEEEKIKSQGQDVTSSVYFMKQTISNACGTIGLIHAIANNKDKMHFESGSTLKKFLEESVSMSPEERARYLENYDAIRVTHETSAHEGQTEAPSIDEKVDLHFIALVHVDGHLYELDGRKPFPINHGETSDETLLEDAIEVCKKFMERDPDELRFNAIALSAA
How it was run: as §1

UCHL5 = molecular target: T5, UCHL5 (UniProt Q9Y5K5)
T5 sequence (whole entry): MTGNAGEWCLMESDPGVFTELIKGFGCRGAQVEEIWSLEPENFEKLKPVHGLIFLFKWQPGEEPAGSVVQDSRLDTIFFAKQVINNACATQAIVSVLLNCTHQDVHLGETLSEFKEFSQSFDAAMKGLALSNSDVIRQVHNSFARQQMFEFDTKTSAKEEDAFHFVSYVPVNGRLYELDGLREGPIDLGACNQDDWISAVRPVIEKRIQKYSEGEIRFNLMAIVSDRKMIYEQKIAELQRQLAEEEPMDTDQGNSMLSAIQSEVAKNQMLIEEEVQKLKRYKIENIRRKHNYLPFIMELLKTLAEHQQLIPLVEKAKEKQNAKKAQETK
How it was run: as §1

USP10 = USP10 (UniProt Q14694)
Sequence of USP10 (Q14694 whole entry): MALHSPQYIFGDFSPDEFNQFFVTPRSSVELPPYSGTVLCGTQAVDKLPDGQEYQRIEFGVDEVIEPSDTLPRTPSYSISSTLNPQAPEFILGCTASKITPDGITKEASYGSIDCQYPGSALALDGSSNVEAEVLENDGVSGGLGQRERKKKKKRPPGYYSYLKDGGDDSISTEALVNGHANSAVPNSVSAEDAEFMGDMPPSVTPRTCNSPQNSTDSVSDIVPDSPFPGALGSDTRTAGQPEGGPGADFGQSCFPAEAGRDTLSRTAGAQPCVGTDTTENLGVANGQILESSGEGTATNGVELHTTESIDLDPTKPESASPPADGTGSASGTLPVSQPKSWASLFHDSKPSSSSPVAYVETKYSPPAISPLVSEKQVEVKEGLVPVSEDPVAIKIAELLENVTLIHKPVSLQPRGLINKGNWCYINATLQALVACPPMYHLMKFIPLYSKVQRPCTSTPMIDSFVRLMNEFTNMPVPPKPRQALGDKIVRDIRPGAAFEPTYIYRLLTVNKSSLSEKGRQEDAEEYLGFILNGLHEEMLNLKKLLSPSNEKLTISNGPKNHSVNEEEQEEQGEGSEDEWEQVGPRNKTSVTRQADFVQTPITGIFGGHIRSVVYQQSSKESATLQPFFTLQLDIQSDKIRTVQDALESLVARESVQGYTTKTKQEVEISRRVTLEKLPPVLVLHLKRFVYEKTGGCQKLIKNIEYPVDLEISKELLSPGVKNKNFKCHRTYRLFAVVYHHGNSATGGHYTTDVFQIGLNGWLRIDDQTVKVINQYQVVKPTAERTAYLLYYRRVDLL
How it was run: as §1

USP15 = molecular target: T6, USP15 (UniProt Q9Y4E8)
T6 sequence (whole entry): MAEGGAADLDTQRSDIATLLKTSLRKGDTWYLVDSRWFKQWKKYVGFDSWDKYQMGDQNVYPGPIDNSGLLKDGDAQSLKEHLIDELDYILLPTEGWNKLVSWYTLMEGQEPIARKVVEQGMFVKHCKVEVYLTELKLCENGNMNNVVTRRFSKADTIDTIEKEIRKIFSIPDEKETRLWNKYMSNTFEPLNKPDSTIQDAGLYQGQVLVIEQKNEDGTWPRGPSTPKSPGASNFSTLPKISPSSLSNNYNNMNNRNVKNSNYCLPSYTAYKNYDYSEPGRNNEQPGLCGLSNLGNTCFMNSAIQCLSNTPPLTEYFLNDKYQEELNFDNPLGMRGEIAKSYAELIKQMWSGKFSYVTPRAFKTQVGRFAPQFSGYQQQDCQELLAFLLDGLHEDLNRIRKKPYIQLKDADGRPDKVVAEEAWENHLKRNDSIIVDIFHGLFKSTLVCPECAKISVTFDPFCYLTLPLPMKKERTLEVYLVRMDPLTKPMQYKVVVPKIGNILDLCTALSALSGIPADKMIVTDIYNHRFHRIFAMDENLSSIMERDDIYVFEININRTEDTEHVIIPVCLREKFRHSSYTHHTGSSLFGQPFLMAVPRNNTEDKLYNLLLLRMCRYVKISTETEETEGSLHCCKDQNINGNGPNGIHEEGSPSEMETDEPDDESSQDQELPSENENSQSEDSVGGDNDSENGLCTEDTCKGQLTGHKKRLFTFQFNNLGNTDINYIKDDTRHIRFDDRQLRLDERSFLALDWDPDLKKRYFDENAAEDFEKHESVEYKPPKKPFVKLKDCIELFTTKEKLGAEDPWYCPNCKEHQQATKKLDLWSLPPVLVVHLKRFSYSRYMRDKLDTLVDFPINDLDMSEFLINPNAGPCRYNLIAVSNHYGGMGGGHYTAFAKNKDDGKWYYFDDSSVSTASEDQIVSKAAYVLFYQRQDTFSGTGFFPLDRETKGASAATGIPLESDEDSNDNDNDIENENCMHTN
How it was run: as §1

USP16 = USP16 (UniProt Q9Y5T5)
Sequence of USP16 (Q9Y5T5 whole entry, looked up): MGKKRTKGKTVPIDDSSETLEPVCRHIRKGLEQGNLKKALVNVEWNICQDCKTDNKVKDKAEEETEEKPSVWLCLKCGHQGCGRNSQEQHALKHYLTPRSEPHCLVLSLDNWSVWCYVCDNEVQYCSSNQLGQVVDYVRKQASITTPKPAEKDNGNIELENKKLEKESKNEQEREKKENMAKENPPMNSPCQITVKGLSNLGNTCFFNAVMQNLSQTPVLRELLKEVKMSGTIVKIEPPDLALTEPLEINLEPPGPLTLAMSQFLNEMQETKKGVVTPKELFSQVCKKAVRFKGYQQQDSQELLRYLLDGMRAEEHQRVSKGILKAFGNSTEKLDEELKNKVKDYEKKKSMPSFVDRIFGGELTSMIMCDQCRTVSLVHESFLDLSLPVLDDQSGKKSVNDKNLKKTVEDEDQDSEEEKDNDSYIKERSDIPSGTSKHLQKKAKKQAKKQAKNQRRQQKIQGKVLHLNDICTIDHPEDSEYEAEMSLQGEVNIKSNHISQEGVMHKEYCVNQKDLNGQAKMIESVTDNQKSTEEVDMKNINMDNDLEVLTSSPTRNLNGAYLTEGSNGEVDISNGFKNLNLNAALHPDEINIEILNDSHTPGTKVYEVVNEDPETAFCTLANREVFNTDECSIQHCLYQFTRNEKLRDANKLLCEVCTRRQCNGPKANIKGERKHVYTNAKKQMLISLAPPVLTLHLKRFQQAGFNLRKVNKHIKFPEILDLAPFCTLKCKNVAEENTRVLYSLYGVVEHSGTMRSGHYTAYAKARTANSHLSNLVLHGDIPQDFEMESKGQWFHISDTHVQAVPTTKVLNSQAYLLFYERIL
How it was run: as §1

Structure (SMILES)	log2 ratio of Biotin-Ahx-Ub-VS probe labelling (OTUD6B)	log2 ratio of Biotin-Ahx-Ub-VS probe labelling (OTUD7B)	log2 ratio of Biotin-Ahx-Ub-VS probe labelling (PRPF8)	log2 ratio of Biotin-Ahx-Ub-VS probe labelling (PSMD7)	log2 ratio of Biotin-Ahx-Ub-VS probe labelling (UCHL1)	log2 ratio of Biotin-Ahx-Ub-VS probe labelling (UCHL3)	log2 ratio of Biotin-Ahx-Ub-VS probe labelling (UCHL5)	log2 ratio of Biotin-Ahx-Ub-VS probe labelling (USP10)	log2 ratio of Biotin-Ahx-Ub-VS probe labelling (USP15)	log2 ratio of Biotin-Ahx-Ub-VS probe labelling (USP16)
O=C(CCl)N[C@H]1CCS(=O)(=O)c2ccccc21	-0.0586	-1.71 (active)	0.0359	-0.0772	-1.5 (active)	0.351	-0.0806	-0.109	-0.195	-0.601
O=C(CCl)NCCC1=CCCCC1	-0.254	-0.269	0.145	0.0106	-1.6 (active)	0.284	-0.111	-0.0126	-0.103	-0.0314
COCC1C=CCCN1C(=O)CCl (stereo not given)	-0.121	-0.466	-0.181	-0.134	-1.94 (active)	-0.0426	-0.167	-0.0693	-0.145	-0.0544
Cc1ccc2nnc(CNC(=O)CCl)n2c1	0.146	-0.395	0.153	0.238	-1 (active)	0.34	-0.0479	-0.0942	-0.0934	-0.0611
Cc1ccc(N(CCC#N)C(=O)CCl)cc1C	-0.133	-1.99 (active)	0.0257	-0.41	-1.31 (active)	0.292	-0.157	-0.00551	-0.234	-0.0509
O=C(CCl)NC1CCOc2ccccc21 (stereo not given)	-0.54	-2.14 (active)	-0.152	-0.0224	-1.84 (active)	-0.57	-1.08 (active)	-0.255	-0.851	-0.325
Cl.O=C(CCl)N1CC(c2ccc(Br)cn2)C1	-0.116	-1.18 (active)	0.0941	-0.394	-1.41 (active)	-0.211	-0.254	-0.0353	-0.409	-0.253
Cl.O=C(CCl)N1CCCC(c2ncc[nH]2)C1 (stereo not given)	-0.0792	-0.245	-0.138	-0.217	-1.49 (active)	0.271	-0.164	-0.028	-0.0525	-0.216
Cc1cccc(C(CNC(=O)CCl)N2CCOCC2)c1.Cl (stereo not given)	-0.0947	-0.255	-0.0193	-0.183	-1.07 (active)	0.278	-0.182	-0.0807	-0.0506	-0.147
C[C@H]1CN(C(=O)CCl)CCN1C(=O)c1cnn(C)c1.Cl	-0.288	-0.168	0.144	-0.0809	-2.38 (active)	0.376	-0.259	0.0256	-0.149	-0.146
CN1c2ccccc2C(NC(=O)CCl)CS1(=O)=O (stereo not given)	-0.0927	-2.41 (active)	0.0667	-0.189	-1.69 (active)	0.316	-0.387	0.128	-0.212	-0.411
O=C(CCl)N1CCC(C(=O)N2CCCCCC2)CC1	0.0239	-0.19	0.0601	-0.0463	-1.19 (active)	0.241	-0.191	-0.0405	-0.115	-0.164
CC(NC(=O)CCl)c1cc2n(n1)CCCC2.Cl (stereo not given)	-0.253	-1.77 (active)	0.0583	0.0299	-2.03 (active)	0.315	-0.121	-0.153	0.0201	-0.211
O=C(CCl)N1CCc2sccc2C1	-0.251	-1.08 (active)	0.249	-0.000885	-1.18 (active)	-0.458	-0.259	-0.16	-0.737	-0.278
O=C(CCl)N1CCCCCC1c1ncon1 (stereo not given)	-0.149	-0.512	-0.173	-0.174	-1.82 (active)	0.279	-0.229	-0.0372	-0.142	-0.0478
